Sampled rows, rich in hits. Any-hit rate of the full collection: about 6.6%.
Mtb FBA inh = inhibitors of M. tuberculosis fructose-bisphosphate aldolase | actives 2.3% (n = 360,000) | purified M. tuberculosis FBA, fluorescence read-out | P9WQA3 | inhibition, % at 1 µM
Target sequence (P9WQA3 whole entry, looked up): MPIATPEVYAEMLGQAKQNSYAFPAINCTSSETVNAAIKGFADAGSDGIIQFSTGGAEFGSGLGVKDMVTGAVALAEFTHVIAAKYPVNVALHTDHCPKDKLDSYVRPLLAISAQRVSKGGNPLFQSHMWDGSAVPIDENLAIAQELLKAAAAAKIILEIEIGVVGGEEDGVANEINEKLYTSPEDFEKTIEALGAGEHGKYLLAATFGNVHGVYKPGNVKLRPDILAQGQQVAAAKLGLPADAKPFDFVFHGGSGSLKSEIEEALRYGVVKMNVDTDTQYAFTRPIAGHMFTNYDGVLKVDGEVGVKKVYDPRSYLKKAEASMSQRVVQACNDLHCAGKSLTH
Autofluor counter = compound fluorescence in toxin protease inhibitor counterscreen; compound autofluorescence counterscreen, microsphere flow cytometry; active compounds read high; fluorescence intensity (no concentration beside the values); actives 3.1% (n = 360,000); in the data active = fluorescence intensity above about 16000; inconclusive = no clear call, values can overlap the other calls
BoNT-A LC inh2 = blocks Botulinum neurotoxin A light chain protease. multiplex microsphere protease substrate cleavage, flow cytometry. inhibition, % at 10 µM. actives 0.17% (n = 360,000). AID 588499; in the data active = inhibition above about 30%; inconclusive = no clear call, values can overlap the other calls
GDH-TPI counter-1 = GDH-TPI coupled enzyme inhibition counter-screen. AID 588335. inhibition, % at 4.8 µM. actives 1.2% (n = 360,000). GDH-TPI coupled enzyme counterscreen, NADH absorbance; in the data active = inhibition above about 30%
BoNT F protease = blocks Botulinum neurotoxin F light chain protease | Multiplex microsphere protease cleavage assay, flow cytometry | inhibition, % at 10 µM | actives 0.22% (n = 360,000) | AID 588497; in the data active = inhibition above about 35%, passing the limit was not always enough; inconclusive = no clear call, values can overlap the other calls
Anthrax LF prot = blocks Bacillus anthracis lethal factor protease; P15917; multiplex microsphere protease cleavage assay, LF; inhibition, % at 10 µM; actives 0.12% (n = 360,000); in the data active = inhibition above about 30%; inconclusive = no clear call, values can overlap the other calls
Mtb FBA confirm = Mtb FBA inhibition, confirmed; purified M. tuberculosis FBA, fluorescence read-out; AID 651616; inhibition, % at 1 µM; actives 78% (n = 5,600); shares compounds with Mtb FBA inh
GDH-TPI counter-2 = GDH-TPI inhibition counter-screen for FBA inhibitors | shares compounds with Mtb FBA inh | actives 81% (n = 5,600) | inhibition, % at 1 µM | GDH-TPI coupled enzyme counterscreen, fluorescence; in the data active = inhibition above about 10%
GDH-TPI DR = inhibits GDH-TPI coupling enzymes in dose response. actives 79% (n = 170). IC50, µM. GDH-TPI coupled enzyme assay, fluorescence, artifact counterscreen. shares compounds with Mtb FBA inh; call rule not given here
Hits are given with their value; 0 = inactive; ? = inconclusive; - = no result given; + = active, no number. Rule as the data show it, unless noted: active = inhibition above about 27%; inactive = the rest.

SMILES	Mtb FBA inh	Autofluor counter	BoNT-A LC inh2	GDH-TPI counter-1	BoNT F protease	Anthrax LF prot	Mtb FBA confirm	GDH-TPI counter-2	others
Cn1cc(-c2ccc(Cl)cc2)cc(C#N)c1=O	56.4	0	0	0	0	0	0	17.0
CC(C)CN(C(=O)COC(=O)CSc1ccccc1)c1c(N)n(Cc2ccccc2)c(=O)[nH]c1=O	0	?	0	0	0	0	-	-
COc1cccc(NC(=O)CN(C)C(=O)c2cc(-c3ccc(C)o3)nc3ccccc23)c1	56	0	0	0	0	0	37	39
O=C(NCCS(=O)(=O)N1CCCCC1)c1ccc2c(c1)OCO2	0	?	0	0	0	0	-	-
CC(O)(CS(=O)(=O)Cc1ccccc1)c1ccccc1 (centres undefined)	0	0	0	0	0	0	-	-
N#C/C(=C(/O)CCl)c1nnc2n1CCCCC2	0	0	0	0	0	0	-	-
CC1CCc2sc(C(=O)N3CCN(c4ncccn4)CC3)cc2C1 (centres undefined)	0	0	0	0	0	0	-	-
c1ccc(-c2ccccc2OCCCN2CCOCC2)cc1	0	0	0	0	0	0	-	-
Cc1ccc(S(=O)(=O)N(C)c2ccc(OC(=O)c3cccs3)cc2)cc1C	0	0	0	0	0	0	-	-
Cc1ccc(-c2cc(C(=O)NCC(c3ccccc3)N(C)C)c3ccccc3n2)o1 (centres undefined)	71	0	0	0	0	0	54	46
Cc1ccccc1C(=O)Nc1ccnn1C1CCN(C(=O)c2cnsn2)CC1	0	0	0	0	0	0	-	-
CCOC(=O)c1[nH]c2cc3c(cc2c1NC(=O)CN1CCc2ccccc2C1)OCO3	81	0	0	0	0	0	0	0	GDH-TPI DR=1.3
Cc1c(Br)c([N+](=O)[O-])nn1CC(=O)Nc1c(C)n(C)n(-c2ccccc2)c1=O	0	0	0	0	0	0	-	-
Cc1cc(C)n(-c2nc3ccccc3c(=O)n2OCC(C)C)n1	0	0	0	0	0	0	-	-
CC(=NCc1ccco1)c1c(O)n(C2CCCCC2)c(=O)[nH]c1=O	0	0	0	0	0	0	-	-
CCCCNc1c(-c2cccc(SC(C)CC)c2)nc2ccc(Cl)cn12 (centres undefined)	0	0	0	0	0	0	-	-
COc1ccc(NC(=O)CN2C(=O)COc3ccccc32)cc1OC	0	0	0	0	?	0	-	-
O=[N+]([O-])c1ccc(Cl)c(S(=O)(=O)Nc2cccc(-c3ccc(N4CCCC4)nn3)c2)c1	0	-	-	0	-	-	-	-
Cc1ccc(C)c(C(O)c2ncc(-c3cccc(C(F)(F)F)c3)[nH]2)c1 (centres undefined)	0	0	0	0	0	0	-	-
COc1ccccc1-c1nnc(NC(=O)CSc2nncn2C)s1	0	0	0	0	0	0	-	-
CCCCNc1c(-c2ccc(SC3CCCCC3)c(OC)c2)nc2ccc(C)cn12	50	0	0	0	0	0	+	193
O=C(O)/C=C/c1cn(-c2ccccc2)nc1-c1cc2ccccc2o1	91	0	0	0	0	0	+	157
Cc1cc(=O)oc2cc(OCCc3ccccc3)ccc12	68.4	0	0	0	?	0	0	0	GDH-TPI DR=2.49
O=C(Nc1cc(Cl)cc(Cl)c1)c1cnn2cccnc12	0	0	0	0	0	0	-	-
COC(=O)C(C)Oc1ccc(-c2nccc(-c3ccccn3)n2)cc1 (centres undefined)	109.8	0	0	0	0	0	68.5	60.5
SMILES	Mtb FBA inh	Autofluor counter	BoNT-A LC inh2	GDH-TPI counter-1	BoNT F protease	Anthrax LF prot	Mtb FBA confirm	GDH-TPI counter-2	others
CSc1nc(N)c2c3c(sc2n1)CN(C)CC3	39	0	0	0	0	0	48	34
Clc1ccc(CNc2cnccn2)cc1Cl	61.2	0	0	0	0	0	0	0
N#Cc1cc([N+](=O)[O-])c(-n2nnc3ccccc32)c([N+](=O)[O-])c1	0	0	0	0	0	0	-	-
CCCCC[C@@H]1C=C(C(=O)O)[C@H](c2ccc(OC)c(OC)c2)N1S(=O)(=O)c1ccc(C)cc1	0	0	0	0	0	0	-	-
Cc1oc2cc(O)ccc2c(=O)c1Oc1ccc(F)cc1	103	0	0	0	0	0	0	0
COc1cccc(NC(=O)c2cc(-c3ccc(C)o3)nc3ccccc23)c1	0	0	0	0	0	0	-	-
COc1ccc(CNc2nc(C)cc(C)c2C#N)cc1	29	-	-	0	-	-	40	26
Cc1cccc(-c2nc(C#N)c(N3CCCCC3)o2)c1	38	0	0	0	0	0	36	33
COCCn1nc2cc(C(=O)NCC34CC5CC(CC(C5)C3)C4)ccc2c1OC	43.4	0	0	0	0	0	+	+
CC(C)NC(=S)N/N=C/c1ccc(N2CCOCC2)cc1	38	0	0	40	0	0	120	89
CCc1cc(=O)oc2c(C)c(OCC(=O)N3CCC[C@@H]3C(=O)O)ccc12	58	0	0	0	0	0	0	0	GDH-TPI DR=3
CC(=O)Nc1ccc(S(=O)(=O)Nc2cccc(-c3nc4ccccc4o3)c2)cc1	55	0	0	0	0	0	58	53
CCCc1cc(=O)oc2c(C)c(OCc3nn[nH]n3)ccc12	50	0	0	0	?	0	0	0
CCC(=O)Nc1cc(-c2nn(C)c(=O)c3ccccc23)ccc1N1CCCCC1	0	0	0	0	0	0	-	-
CCOCCCNC(=O)c1[nH]c(C)c(C(C)=O)c1C	0	0	0	0	0	0	-	-
O=C1c2ccccc2NC(c2ccccc2O)N1O (centres undefined)	0	0	0	0	0	0	-	-
CCO/C=C1/C(=O)N(c2ccccc2OC)C(=O)c2ccccc21	35	0	0	0	0	0	96	81
Cc1cc(/C=N\NC(=O)CC(=O)NC2CCCCC2)c(C)n1-c1cccc(Cl)c1Cl	0	0	0	0	0	0	-	-
COc1ccc(-c2c(C)nn3c(-c4ccccc4)cc(C)nc23)cc1	0	0	0	0	0	0	-	-
COc1cc2[nH]c(C(=O)NCC3CCCO3)cc2c(OC)c1OC (centres undefined)	32	0	0	0	0	0	+	+
O=C(NC1CCCCC1)N(CCN1CCOCC1)Cc1cc2cc3c(cc2[nH]c1=O)OCCO3	30.5	19967	0	0	0	0	98.5	79.1
O=C(NNC(=S)NC(=O)C12CC3CC(CC(C3)C1)C2)c1ccncc1	0	0	0	0	0	0	-	-
COc1ccc2oc(=N)c(-c3nnc4n3CCCCC4)cc2c1	32.4	0	0	0	0	0	0	0	GDH-TPI DR=0
CCN1CCN(CCCNC(=O)C(=O)c2c(C)[nH]c3ccccc23)CC1	0	0	0	0	0	0	-	-
Nc1c(Cl)cc(Cl)cc1C(=O)OCC(=O)NC1CC1	84.2	0	0	0	0	0	0	0

Compound activity from PubChem.
